# Laboratory results reported in PubChem BioAssay (NCATS).
# Records with an inconclusive call do not appear. The source made the active and inactive calls. Calls come from the whole dose curve; as a rule, active = well fitted cell-killing curve with a large enough effect; inconclusive = small, poorly fitted or top-dose-only effect; inactive = flat fitted curve, though single readings scatter.
# Assay: qHTS of pediatric cancer cell lines to identify multiple opportunities for drug repurposing: Primary screen for U-2 OS cells (AID 1347096);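 note: plate controls were DMSO wells for no effect and bortezomib positive control wells for full effect; nearly all actives have a fitted effect of over 50% in size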
# Conditions: U-2 OS viability, CellTiter-Glo luminescence, 48 h; series mostly up to 46 µM; activity change, negative = cytotoxic: at the top concentration
# Source text: Drug repurposing or repositioning has been offered as a strategy for drug development in oncology programs. This approach has special potential for childhood cancers and other rare or orphan diseases, where the expected return on new drug development has been a disincentive to pharmaceuticals.
# In this project we exploit the poly-pharmacology of drugs to discover new indications via phenotypic screening of a panel of 19 well-characterized cell lines derived from solid tumors seen in children and adolescents. The goal is to identify approved drugs with previously unrecognized anticancer properties that has the potential to reveal new mechanisms and biological processes involved in carcinogenesis or drug resistance. We employed a titration-based paradigm (quantitative high-throughput screening or qHTS), where all compounds were tested at multiple concentrations for their effect on cell viability. Concentration-response curves (CRCs) were derived directly from the primary screen, and both potency and efficacy values were used to identify compounds with robust bioactivity profiles. We screened the NIH Chemical Genomics Center (NCGC) Pharmaceutical Collection (NPC) and Mechanism Interrogation Plate (MIPE) small molecule collections of approved and investigational compounds against these cell lines; and measured metabolically active cells after 48 hours of compound treatment as a proxy for cell viability.
# Assay Submitter: Nathalia J. Martinez, National Center for Advancing Translational Sciences, National Institutes of Health, Rockville, MD, USA; email: natalia.martinez@nih.gov
# [1] Shen, M et al. Quantitative high-throughput phenotypic screening of pediatric cancer cell lines identifies multiple opportunities for drug repurposing. Oncotarget 2017 Dec 19;9(4):4758-4772. PMID 29435139.
# The cells were obtained from University of North Carolina (UNC), Pediatric Preclinical Testing Program (PPT), and Coriell Institute (CI).
# qHTS cell viability assay:
# Cells were assayed in growth media at a density of 500-1,000 cells/well. Five microliters of cells were dispensed into 1,536-well, white, solid-bottom, TC-treated plates (Greiner Bio One) using a multidrop dispenser and incubated at 37 degrees C, 5% CO2, under a humidified atmosphere for 5 hours. Twenty-three nanoliters of compounds and controls (neutral control DMSO or positive control bortezomib at final concentration of 2.3 µM) were subsequently transferred by Kalypsys pintool. For primary screens, the MIPE collection was tested at 11-point dilutions (final concentrations range from 0.78 nM to 46 µM) and the NPC collection at 8-point dilutions (final concentrations range from 0.59 nM to 46 µM). Compounds tested in follow-up screens were assayed at 11-point dilutions. Cells were incubated for 48 hours, followed by addition of 3 µL of CellTiter-Glo (Promega). After a 15 min incubation at room temperature, samples were analyzed for luminescence intensity using a ViewLux High-throughput CCD imager equipped with clear filters.
row,SMILES,"activity change, negative = cytotoxic"
1,NS(=O)(=O)c1cc(-c2nn[nH]n2)c(NCc2cccs2)cc1Cl,11.4% (inactive)
2,CC(=O)Nc1ccccc1,3.24% (inactive)
3,NC(N)=NS(=O)(=O)c1ccc(N)cc1,0.0392% (inactive)
4,OCCN1C[C@H](O)[C@@H](O)[C@H](O)[C@H]1CO,17.4% (inactive)
5,OC[C@@H](O)[C@@H](O)[C@H](O)[C@H](O)CO,-8.08% (inactive)
6,CC(=O)OC[C@H]1O[C@@](COC(C)=O)(O[C@H]2O[C@H](COC(C)=O)[C@@H](OC(C)=O)[C@H](OC(C)=O)[C@H]2OC(C)=O)[C@@H](OC(C)=O)[C@@H]1OC(C)=O,0.326% (inactive)
7,CC(C)C[C@@H](N)C(=O)O,8.02% [at 16.1 µM] (inactive)
8,NS(=O)(=O)c1ccc(NC(=O)CCC(=O)O)cc1,1.15% (inactive)
9,O=C(Cn1ccnc1[N+](=O)[O-])NCc1ccccc1,-0.886% (inactive)
10,CC[N+](CC)(CC(=O)Nc1c(C)cccc1C)Cc1ccccc1,3.93% (inactive)
11,C=CCOc1ccccc1OCC(O)CNC(C)C (stereo not given),11.2% (inactive)
12,CCc1cccc(CC)c1NC(=O)CN(CC(=O)O)CC(=O)O,-4.38% (inactive)
13,O=c1[nH]cnc2nc[nH]c12,19.3% (inactive)
14,CN1C(C)(C)CCCC1(C)C,-3.2% (inactive)
15,CCN(CC)CCOC(=O)C(c1ccccc1)c1ccccc1,-1.32% (inactive)
16,CC(=O)N[C@@H](Cc1ccc(O)cc1)C(=O)O,-5.06% (inactive)
17,O=C(O)Cn1c(C(=O)Nc2nc(-c3ccccc3Cl)cs2)cc2ccccc21,-4.79% (inactive)
18,CC(=O)NS(=O)(=O)c1ccc(N)cc1,8.79% (inactive)
19,CCCOC(=O)c1ccc(N)cc1,8.48% (inactive)
20,C=CCN1C[C@H](C(=O)N(CCCN(C)C)C(=O)NCC)C[C@@H]2c3cccc4[nH]cc(c34)C[C@H]21,8.74% (inactive)

row,SMILES,"activity change, negative = cytotoxic"
1,O=C(NCN1CCOCC1)c1cnccn1,-3.7% (inactive)
2,C[N+]1(C)CCCC(OC(=O)C(O)(c2ccccc2)c2ccccc2)C1 (stereo not given),9.83% (inactive)
3,CC[N+](C)(CC)CCOC(=O)C1c2ccccc2Oc2ccccc21,9.29% (inactive)
4,CCN(CC)C(=O)c1cccc(C)c1,12.3% (inactive)
5,COCC(=O)Nc1c(I)c(C(=O)NCC(O)CO)c(I)c(C(=O)N(C)CC(O)CO)c1I (stereo not given),0.437% (inactive)
6,NC(N)=NCCN1CCCCCCC1,9.69% [at 0.597 µM] (inactive)
7,O=C1CC[C@@H](C(=O)O)N1,-4.93% (inactive)
8,CCN[C@H]1CN(CCCOC)S(=O)(=O)c2sc(S(N)(=O)=O)cc21,7.81% (inactive)
9,CCOC(=O)[C@H](CCc1ccccc1)N[C@@H](C)C(=O)N1Cc2cc(OC)c(OC)cc2C[C@H]1C(=O)O,-0.683% (inactive)
10,O=C(O)CCCc1ccccc1,10.5% (inactive)
11,Cc1ccc(S(=O)(=O)NC(=O)NC2CCCCC2)cc1,1.66% (inactive)
12,O=C1C(c2[nH]c3ccccc3c2O)=Nc2ccccc21,4.81% (inactive)
13,Cc1ncc(CO)c(CN)c1O,2.34% (inactive)
14,CC(=O)[C@@]1(O)CC[C@H]2[C@@H]3C[C@H](C)C4=CC(=O)C=C[C@]4(C)[C@@]3(F)[C@@H](O)C[C@@]21C,-3.49% (inactive)
15,COc1ccccc1OC(=O)Oc1ccccc1OC,8.6% (inactive)
16,CCN1CC(CCN2CCOCC2)C(c2ccccc2)(c2ccccc2)C1=O (stereo not given),4.09% (inactive)
17,NNc1nnc(NN)c2ccccc12,-2.43% (inactive)
18,CC(CN(C)C)C(C)(O)Cc1ccc(Cl)cc1 (stereo not given),10.6% (inactive)
19,CN/C(=C\[N+](=O)[O-])NCCSCc1csc(CN(C)C)n1,7.3% (inactive)
20,CCN(CC)S(=O)(=O)c1ccc(C(=O)O)cc1,-5.96% (inactive)
